Experimental data from the supplement of paper PMC11732987, “Enantioselective OTUD7B fragment discovery through chemoproteomics screening and high-throughput optimisation” (Communications Chemistry, 2025).

Target: T1, USP38 (UniProt Q8NB14)
T1 sequence (whole entry): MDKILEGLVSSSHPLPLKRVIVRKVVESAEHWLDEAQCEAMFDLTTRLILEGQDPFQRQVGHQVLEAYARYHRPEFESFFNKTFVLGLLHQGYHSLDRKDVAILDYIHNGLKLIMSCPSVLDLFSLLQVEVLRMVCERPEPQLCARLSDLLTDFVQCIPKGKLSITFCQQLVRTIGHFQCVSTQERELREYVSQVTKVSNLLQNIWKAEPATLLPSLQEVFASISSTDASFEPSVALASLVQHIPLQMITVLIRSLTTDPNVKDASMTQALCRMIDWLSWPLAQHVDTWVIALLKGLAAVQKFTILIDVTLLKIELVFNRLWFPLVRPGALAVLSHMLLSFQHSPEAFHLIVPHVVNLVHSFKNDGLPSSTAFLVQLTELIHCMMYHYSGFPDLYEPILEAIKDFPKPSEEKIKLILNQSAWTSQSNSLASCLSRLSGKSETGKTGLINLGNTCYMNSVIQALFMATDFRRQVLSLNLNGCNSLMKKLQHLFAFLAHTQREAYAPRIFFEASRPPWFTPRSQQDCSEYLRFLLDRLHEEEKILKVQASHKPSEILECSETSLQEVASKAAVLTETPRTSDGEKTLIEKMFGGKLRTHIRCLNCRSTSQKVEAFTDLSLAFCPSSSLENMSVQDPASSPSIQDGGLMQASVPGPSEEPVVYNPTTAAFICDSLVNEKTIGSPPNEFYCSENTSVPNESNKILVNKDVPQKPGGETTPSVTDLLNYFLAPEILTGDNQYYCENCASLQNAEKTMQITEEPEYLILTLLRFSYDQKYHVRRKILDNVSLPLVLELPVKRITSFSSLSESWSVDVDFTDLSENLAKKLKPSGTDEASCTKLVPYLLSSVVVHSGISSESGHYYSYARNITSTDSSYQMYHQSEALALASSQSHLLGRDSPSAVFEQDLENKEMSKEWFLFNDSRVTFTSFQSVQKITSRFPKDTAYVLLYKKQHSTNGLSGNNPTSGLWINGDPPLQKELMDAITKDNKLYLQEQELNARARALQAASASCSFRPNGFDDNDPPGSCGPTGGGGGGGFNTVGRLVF
Assay: log2 ratio of Biotin-Ahx-Ub-VS probe labelling (compound/DMSO); higher = less target engagement, active = hit call of the paper (q ≤ 0.05, log2 ratio ≤ -1)
Settings: compound concentration: 50uM; treatment time: 3 h
Method: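 Round 2 competitive ABPP in HEK293T lysate. Compounds were tested at 50 and 200 µM for 3 h, followed by Biotin-Ahx-Ub-VS enrichment and diaPASEF LC-MS/MS. Values are the average log2 ratio (compound/DMSO) from an unpaired t-test (n=3 treated, n=26 DMSO).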

log2 ratio of Biotin-Ahx-Ub-VS probe labelling, inactive:
CN1c2ccccc2C(NC(=O)CCl)CS1(=O)=O (configuration not stated) -0.19, CCC1c2ccsc2CCN1C(=O)CCl (configuration not stated) 0.124, COc1cccc(CN(C)C(=O)CCl)c1 0.0582, Cl.O=C(CCl)N1CCc2ncncc2C1 -0.214, O=C(CCl)NC1CCOc2ccccc21 (configuration not stated) 0.0839, Cl.Cn1ncc2c1CCCC2NC(=O)CCl (configuration not stated) 0.328

Same assay, conditions: compound concentration: 200uM; treatment time: 3 h

log2 ratio of Biotin-Ahx-Ub-VS probe labelling, inactive:
CN1c2ccccc2C(NC(=O)CCl)CS1(=O)=O (configuration not stated) -0.231, CCC1c2ccsc2CCN1C(=O)CCl (configuration not stated) -0.277, COc1cccc(CN(C)C(=O)CCl)c1 -0.322, Cl.O=C(CCl)N1CCc2ncncc2C1 -0.296, O=C(CCl)NC1CCOc2ccccc21 (configuration not stated) -0.0989, Cl.Cn1ncc2c1CCCC2NC(=O)CCl (configuration not stated) -0.153
